Reference: PubChem BioAssay AID589 (National Center for Advancing Translational Sciences (NCATS), 2007)
Among all 59,000 compounds or so, about 6,200 (11%) were called active. Roughly 9% stayed inconclusive and do not appear here. Cut-off read from the data, not from the text of the source: active = max dye-equivalent concentration above about 10 nM; inconclusive = mostly about 1.1 nM to 9.6 nM; inactive = weaker than that. Many of the other results were omitted from the sample, so actives are more common in it than they were.

Test: qHTS Assay for Spectroscopic Profiling in 4-MU Spectral Region
Conditions: compound autofluorescence, 340/450 nm, 4-MU equivalents; hits give high values
Summary of the method: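 Intrinsic fluorescence at 340/450 nm (ex/em) was read after 15 min at room temperature in pH 8.0, 100 mM Tris. Each compound concentration expressed as 4-MU-equivalent concentration from a six-point 4-MU standard series on each plate.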

Compound | max dye-equivalent concentration
O=C(Nc1nnc(CCc2ccccc2)s1)C1CCCO1 (stereo not given) | inactive
COc1ccc(OC)c(-n2cc3c(=O)n(C)c(=O)n(C)c3c2)c1 | inactive
CCCC[C@H]1C(=O)N(c2ccccc2)N(c2ccc(O)cc2)C1=O | inactive
Cc1ccc(S(=O)(=O)NCC(=O)N(CC(=O)NC2CCCCC2)Cc2ccco2)cc1 | inactive
C[N+]1(CCN=C=NC2CCCCC2)CCOCC1 | inactive
Nc1ncc(-c2cc3ccccc3oc2=O)s1 | inactive
COC(=O)c1nc(NC(=O)c2ccc(Cl)cc2)n[nH]1 | inactive
N=c1c2c3c(sc2ncn1CCCN1CCOCC1)CCCCC3 | inactive
CN(C)C(=O)c1ccc(-c2cncnc2Nc2ccccc2)cc1 | inactive
Cc1ccc(S(=O)(=O)c2c(N)n(C)c3nc4ccccc4nc23)cc1 | 2500 nM (active)
Cc1ccc(OCC(=O)Nc2ccc(-c3nnc(-c4ccco4)o3)cc2)cc1 | inactive
FC(F)(F)c1cc(-c2cccs2)nc(NCc2ccco2)n1 | 20 nM (active)
COCCn1c(=O)c(-c2cccs2)nc2cnc(N3CCN(C)CC3)nc21 | 14 nM (active)
COc1ccc(OC)c(NC(=O)CCN2CCC(C)CC2)c1 | inactive
CC1CCc2sc3nc(N4CCN(CCO)CC4)n4ncnc4c3c2C1 (stereo not given) | inactive
Cc1cccn2c(=O)c3cc(C#N)c(=NC(=O)c4cccnc4)n(CC4CCCO4)c3nc12 (stereo not given) | 3400 nM (active)
Cc1nc(SCC(=O)Nc2cc(C)on2)c2c(C)c(C)sc2n1 | inactive
CCOc1ccccc1-n1c(SCC(=O)NCc2ccco2)nnc1-c1ccncc1 | inactive
Cc1cc(NC(=O)CN2CCC(O)(c3cccc(F)c3)CC2)no1 | inactive
CCOC(=O)C1CCN(C(=O)C2CCN(S(=O)(=O)CC)CC2)CC1 | inactive
CC(=O)NC1=NC(=O)CS1 | inactive
O=C(COc1cccc(-n2cnnn2)c1)NCCC1=CCCCC1 | inactive

Compound | max dye-equivalent concentration
Cc1cc(Cl)ccc1OCC(=O)Oc1c(Cl)c(Cl)c(Cl)c(Cl)c1Cl | inactive
CCCCn1nnnc1NCc1cc(OC)c(OC)c(OC)c1 | inactive
CC(=O)OCc1cc(=O)n(C)c(=O)n1C | inactive
CCOC(=O)C1CCN(C(=O)CC2C(=O)N(Cc3ccccc3)C(C)c3nc4ccccc4n32)CC1 (stereo not given) | inactive
Cc1ccc2nc(-c3ccc(SCC(=O)Nc4cc(C)on4)nc3)[nH]c2c1 | 33 nM (active)
COc1ccc2[nH]c(=O)c(-c3noc(-c4ccc(F)cc4)n3)cc2c1 | 12 nM (active)
Cc1ccccc1C(OCC(O)CN1CCCCC1CCO)c1ccccc1 (stereo not given) | inactive
COc1cccc(N(CC(=O)NC2CCCC2)C(=O)Cn2nnc(-c3ccc(C)cc3)n2)c1 | inactive
CCn1c(SCC(=O)Nc2cc(C)c(Cl)cc2OC)nnc1-c1ccco1 | inactive
COc1ccccc1N(CC(=O)N1CCCCC1)S(=O)(=O)c1ccccc1 | inactive
CCOC(=O)c1ccc(NC(=O)CS(=O)(=O)c2cn(CC)c3ccccc23)cc1 | inactive
Cc1cc(C)c(NC(=O)CS(=O)CC(=O)Nc2cccnc2)c(C)c1 (stereo not given) | inactive
C=CCn1c(C(C)NC(=O)CC)nc2ccccc21 (stereo not given) | inactive
Cc1nc2ccccc2c(=O)n1CCCn1ccnc1 | inactive
COc1ccc(CC(=O)Nc2ccc(-c3nnc(-c4ccc(C)cc4)o3)cc2)cc1 | inactive
CCC(=O)N(Cc1cc2cc(OC)ccc2[nH]c1=O)c1ccccc1C | 200 nM (active)
COc1ccc(-c2nnc(SCC(=O)c3cccs3)o2)c(OC)c1 | inactive
Cc1noc(C)c1-c1nccc(N2CCOCC2)n1 | inactive
CC1CC(c2ccccc2)n2nc(NC(=O)c3cccs3)nc2N1 (stereo not given) | inactive
Cc1ccc(-c2nnn(CC(=O)N(CCO)C(C(=O)NC(C)(C)C)c3ccncc3)n2)cc1 (stereo not given) | inactive
COC(=O)c1cc(Cl)c(NC(=O)c2ccco2)cc1OC | inactive
CCN(C(=O)CSc1ncn[nH]1)c1cccc2ccccc12 | inactive

Compound | max dye-equivalent concentration
N#Cc1c(NC(=O)CSc2nc3ccccc3c(=O)n2Cc2ccco2)sc2c1CCCC2 | inactive
Cc1c(O)c(Br)c(C)c(O)c1Br (tested in a mixture with another compound) | inactive
CCOC(=O)C(C(=O)OCC)C(C#N)c1ccccc1 (stereo not given) | inactive
COc1cccc(Cn2c(=O)c(-c3cc(F)cc(F)c3)nc3cnc(OC)nc32)c1 | inactive
COc1ccc(N(CC(=O)NC(C)(C)C)C(=O)c2ccco2)cc1 | inactive
COc1ccc(CN2C(=O)CN=C2Nc2ccc(C)cc2C)cc1 | inactive
Cc1cccc(N(CC(O)CN(C)C)S(=O)(=O)c2ccccc2)c1 (stereo not given) | inactive
O=C(Nc1c2c(nn1-c1ccc(F)cc1)CS(=O)C2)C12CC3CC(CC(C3)C1)C2 (stereo not given) | inactive
CCCCCOC(=O)C1=C(C)Nc2nnnn2C1c1ccc(OC)c(OC)c1OC (stereo not given) | inactive
Cc1cc(OCC(=O)O)c(Cl)cc1Cl | inactive
CCCc1nc2c3cnn(-c4cccc(Cl)c4)c3ncn2n1 | inactive
O=C1CC(Cc2ccccc2)C(=O)N1c1ccc(Cl)cn1 (stereo not given) | inactive
CCOc1ccccc1N=C1NC(=O)CS1 | inactive
CN(C)CCCNc1c2c(c(C#N)c3nc4ccccc4n13)CCC2 | 98 nM (active)
COc1ccc(CNc2ncncc2-c2ccccc2C)c(OC)c1 | inactive
O=C(NC1CC2CCCC(C1)N2C(=O)N1CCCCC1)C1CCCCC1 (stereo not given) | inactive
Cc1cc(O)ccc1-c1cnc2ccccc2n1 | inactive
O=C(CSc1nnc(-c2cccnc2)n1Cc1ccco1)c1ccc(Cl)cc1 | inactive
O=C1C2(c3ccccc3)CN(CCCO)CC1(c1ccccc1)CN(CCCO)C2 | inactive
O=C(Oc1cccnc1)c1cc2ccccc2oc1=O | 82 nM (active)
COCCn1nnnc1C(c1cc2ccc(OC)cc2[nH]c1=O)N1CCc2ccccc2C1 (stereo not given) | 17 nM (active)
Cn1c(=O)n(C)c(=O)n(CC(=O)N2CCCCC2)c1=O | inactive

Compound | max dye-equivalent concentration
CCOc1ccccc1Nc1nnc(SCC(=O)Nc2cc(C)on2)s1 | inactive
COC(=O)[C@H](CCSC)NC(=O)Nc1ccc(OC)cc1 | inactive
CC(C)(C)n1nnnc1C(c1ccc2ncccc2c1)N1CCSCC1 (stereo not given) | inactive
N#Cc1c(N)n(CCOC(=O)c2ccc(Cl)cc2)c2nc3ccccc3nc12 | 600 nM (active)
Cc1ccc(N2CCN(S(=O)(=O)N(C)C)CC2)cc1Cl | inactive
CCN(c1ccccc1)S(=O)(=O)c1cccc(C(=O)O)c1 | inactive
CCCCC(=O)N1CC2(C)CN(C(=O)CCCC)CC(C)(C1)C2=O | inactive
Cc1ccccc1N1CCN(S(=O)(=O)C[C@@]23CC[C@H](C[C@H]2NC(=O)[C@@H](N)CCS(C)(=O)=O)C3(C)C)CC1 | inactive
c1ccc(-c2cc(-c3nnc4sc(-c5ccccn5)nn34)[nH]n2)cc1 | inactive
Cc1nn(CC(=O)Nc2ccc3c(c2)nc(CN2CCCCC2)n3C)c(=O)c2ccccc12 | inactive
CCOC(=O)Nc1ccc2c(c1)N(C(=O)CN1CCN3CCCC3C1)c1ccccc1CC2 (stereo not given) | inactive
CCc1cc2c(=O)c(-c3ccon3)c(N)oc2cc1OC | inactive
COC(=O)c1ccccc1NC(=O)CN(Cc1ccccc1)S(C)(=O)=O | inactive
Cc1ccc(N(C(=O)CC2NC(=O)NC2=O)C2(C(=O)NC3CCCC3)CCCCC2)cc1 (stereo not given) | inactive
O=C(O)[C@@H](O)Cc1ccccn1 | inactive
CCCCCN(C(=O)NC(=O)Nc1ccccc1C)S(C)(=O)=O | inactive
COCCNC(=O)CSc1nc2c(n1-c1ccccc1)CCCC2 | inactive
CCOc1ccc(OCC)c(NC(=O)CSc2nnc(Cn3cnc4ccccc43)n2C)c1 | inactive
O=C(NCc1ccco1)c1cnn2c(C(F)(F)F)cc(-c3ccco3)nc12 | 260 nM (active)
CCCN1CC=C2C(C#N)=C(N)C(C#N)(C#N)C(c3cc(OC)ccc3OC)C2C1 (stereo not given) | 120 nM (active)
C/C(Cl)=C\Cn1c(Nc2cccc(C)c2)nc2c1c(=O)n(C)c(=O)n2C | inactive
O=c1[nH][nH]c(=O)c2cc(N3CCCC3)ccc12 | 53 nM (active)

Compound | max dye-equivalent concentration
C=CCSc1nc2ccccc2[nH]1 | inactive
CC1(C)CC(=O)C=C(NCCCN2CCCC2=O)C1 | inactive
CCOC(=O)c1c(C)[nH]c(C(=O)COc2ccc3c(c2)OCO3)c1C | inactive
Cc1ccc(C(=O)NC2CCN(C(=O)N3CCOCC3)CC2)cc1 | inactive
CCCCN(C)C(=O)C1CCN(Cc2ccccn2)CC1 | inactive
COCCCNC(=O)c1ccc2c(c1)ncn2-c1ccccc1OC | inactive
COc1ccccc1CNc1ncnc2ccc(-c3c(C)noc3C)cc12 | inactive
O=C(Nc1ncc2c(n1)CC(c1ccco1)CC2=O)c1ccc(Cl)cc1 (stereo not given) | inactive
COC(=O)c1ccc(C2C3=C(Nc4nnnn42)c2ccccc2OC3)cc1 (stereo not given) | 59 nM (active)
O=S(=O)(Nc1ccccc1N1CCOCC1)c1ccc(Cl)s1 | inactive
CC(C)OC(=O)C(C#N)c1nc2ccccc2nc1N1CCN(Cc2ccccc2)CC1 (stereo not given) | inactive
O=C(c1cc(C(F)(F)F)cc(C(F)(F)F)c1)N1CCC2(CC1)CN(c1ccncc1)C2 | inactive
Cn1c(SCC(=O)OC2CCCCC2)nnc1-c1ccc(S(=O)(=O)N2CCCC2)cc1 | inactive
CCC(=O)NC(=Nc1nc2ccccc2s1)NC(=O)CC | 150 nM (active)
c1ccc2c(Nc3ccncc3)nc(-c3ccoc3)nc2c1 | inactive
COc1cccc(Cn2c(=O)c(-c3ccccc3)nc3cnc(OC)nc32)c1 | inactive
O=C(Cn1c(=O)sc2ccccc21)Nc1ccc2c(c1)OCCO2 | inactive
Oc1ccccc1CNCc1ccccc1O | inactive
COc1ccc2oc(=O)c(C(=O)O)cc2c1 | inactive
O=C(NC1(C(F)(F)F)N=C2SCCN2C1=O)c1ccco1 (stereo not given) | inactive
COc1ccc(-c2ccc(-c3noc(-c4ccncc4)n3)c(OC)n2)cc1 | 17 nM (active)
COCCNc1cc(-c2c(C)noc2C)ncn1 | 11 nM (active)
